Potency, activity, negative = inhibition and activity change, negative = inhibition data for nine compounds are collected here from PubChem BioAssay (Tox21).

Molecules are shown by their SMILES. Records with an inconclusive call do not appear. Calls of active or inactive are those of the source. Calls come from the whole dose curve.

The target of test [1] is Acetylcholinesterase (Homo sapiens) (UniProt P22303). The experiment in a line: Acetylcholinesterase (AChE) small molecule antagonists: colormetric cell-based qHTS assay (AID 1347395). Note: nearly all actives have a fitted effect of over 30% in size. Note: potency is the fitted concentration of half-maximal effect. The method in brief:
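Cells (SH-SY5Y, 2,000 per well) are seeded and left overnight at 37 C. Compound is added for 30 min, then DTNB and acetylthiocholine for a further 90 min at 37 C before absorbance-based thiocholine detection.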
(qHTS replaces the single test concentration by a dilution series.)

Test [2] shares this target. The experiment in a line: Acetylcholinesterase (AChE) small molecule antagonists: enzyme-based qHTS assay (AID 1347397). Note: nearly all actives have a fitted effect of over 55% in size. The conditions noted are these: Potency: AChE enzyme activity inhibition; outcome: AChE enzyme activity inhibition. The method in brief: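 Colorimetric DTNB read-out of thiocholine released from acetylthiocholine by recombinant human AChE (50 mU/mL as dispensed). Compounds were preincubated 30 min at RT before substrate/DTNB addition, with a 10 min RT reaction.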

Test [3] has the same target. The experiment in a line: Acetylcholinesterase (AChE) small molecule antagonists: enzyme-based qHTS assay with human liver microsomes (AID 1347399). Note: nearly all actives have a fitted effect of over 60% in size. The conditions noted are these: Potency: qHTS inhibition; outcome: qHTS inhibition. The method in brief:
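Recombinant human AChE (50 mU/mL in the enzyme mix) and human liver microsomes (0.25 mg/mL final) were preincubated with compound and NADPH (0.25 mg/mL final) for 30 min at 37 C. Acetylthiocholine/DTNB was then added; thiocholine was read colorimetrically after 10 min at room temperature.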
% is set by controls: 0 for no effect and ±100 for the full control effect.

Sequence of Acetylcholinesterase (Homo sapiens) (P22303 whole entry, looked up): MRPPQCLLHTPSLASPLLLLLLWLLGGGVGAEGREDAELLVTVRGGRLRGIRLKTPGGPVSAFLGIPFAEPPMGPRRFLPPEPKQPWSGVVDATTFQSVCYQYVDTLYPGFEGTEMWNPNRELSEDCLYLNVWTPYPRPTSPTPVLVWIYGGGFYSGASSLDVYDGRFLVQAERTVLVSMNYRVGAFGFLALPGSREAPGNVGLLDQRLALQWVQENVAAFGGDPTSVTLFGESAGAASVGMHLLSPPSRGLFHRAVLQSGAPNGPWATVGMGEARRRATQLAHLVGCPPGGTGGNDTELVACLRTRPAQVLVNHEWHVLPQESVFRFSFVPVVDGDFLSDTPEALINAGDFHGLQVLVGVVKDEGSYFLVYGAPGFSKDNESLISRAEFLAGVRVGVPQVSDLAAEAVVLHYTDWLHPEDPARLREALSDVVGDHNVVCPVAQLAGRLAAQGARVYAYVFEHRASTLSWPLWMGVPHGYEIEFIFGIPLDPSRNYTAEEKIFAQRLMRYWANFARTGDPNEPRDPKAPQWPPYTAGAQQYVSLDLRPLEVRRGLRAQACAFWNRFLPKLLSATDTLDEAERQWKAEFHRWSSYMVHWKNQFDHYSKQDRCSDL

As to `CNCc1ccc(NC(=O)c2c[nH]c3c2C(=O)CCC3)cc1`, the Potency in test [1] is 35.6 µM (active). In addition, the Potency result in test [2] and in test [3] was “inactive” throughout.

As for `CCCCCCCCCCCCCCN(CCO)CCO`, the Potency result in test [1], in test [2] and in test [3] was “inactive” each time.

On to `CC(O)CCCCn1c(=O)c2c(ncn2C)n(C)c1=O` (configuration not stated), for which the Potency result in test [1], in test [2] and in test [3] was “inactive” each time.

Regarding `O=C(CCN1CCN2CCCC2C1)N1c2ccccc2Sc2ccc(Cl)cc21` (configuration not stated), the activity, negative = inhibition in test [1] is 0% [at 23.6 µM] (inactive). Besides, the activity change, negative = inhibition in test [2] is 0.831% [at 23.6 µM] (inactive); in test [3], 1.34% [at 23.6 µM] (inactive).

As to `CCOc1cc(N)c(Cl)cc1C(=O)NCC1CN(Cc2ccc(F)cc2)CCO1` (configuration not stated), the Potency entry in test [1], in test [2] and in test [3] was “inactive” throughout.

For the compound `O=[N+]([O-])C1(Br)COCOC1`, the Potency result in test [1], in test [2] and in test [3] was “inactive” throughout.

For `NC(=O)NC1N=C([O][Al])NC1=O` (configuration not stated), the Potency result in test [1], in test [2] and in test [3] was “inactive” in each case.

For `CCC(=O)Oc1ccc2c(c1)CC[C@@H]1[C@@H]2CC[C@@]2(C)[C@H]1C[C@@H](OC(=O)CC)[C@@H]2OC(=O)CC`, the Potency entry in test [1], in test [2] and in test [3] was “inactive” each time.

For `CCCCCCCCCCCCSCCOCCO`, the Potency result in test [1], in test [2] and in test [3] was “inactive” throughout.
